From PubChem BioAssay
Only a selection was taken, and hits are over-represented in it overall.
TbPYK inhibitor = qHTS of Trypanosoma Brucei Inhibitors. TbPYK enzyme, Kinase-Glo Plus ATP luminescence, 45 min. Potency, µM (doses to about 76.8 µM), for inactives: top-dose activity, negative = inhibition, hits mostly inhibitors. 0.12% of 410,000 active. AID 624173, 2012; further: potency means the concentration at half of the fitted maximal effect; on the % scale 0 is the no-effect control and ±100 the full control effect; nearly all actives have a fitted effect of over 50% in size
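Quantitative HTS: titrated library compounds versus trypanosomal pyruvate kinase in TEA buffer (pH 7.2) containing KCl, MgCl2, BSA and Tween-20. Reactions were initiated with ADP, 130 uM final. Kinase-Glo Plus luminescence was read after 45 min at RT.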
LmPK inh = qHTS Assay for Inhibitors of Leishmania Mexicana Pyruvate Kinase (LmPK) | Q27686 | purified LmPK, Kinase-Glo ATP luminescence, 1 h | Potency, µM (titrated, usually from 57.5 µM), without a hit: at the top dose activity change, negative = inhibition, actives largely listed as inhibitors | 0.37% of 290,000 active; further: potency means the concentration at half of the fitted maximal effect; on the % scale 0 is the no-effect control and ±100 the full control effect
Target sequence (Q27686 whole entry, looked up): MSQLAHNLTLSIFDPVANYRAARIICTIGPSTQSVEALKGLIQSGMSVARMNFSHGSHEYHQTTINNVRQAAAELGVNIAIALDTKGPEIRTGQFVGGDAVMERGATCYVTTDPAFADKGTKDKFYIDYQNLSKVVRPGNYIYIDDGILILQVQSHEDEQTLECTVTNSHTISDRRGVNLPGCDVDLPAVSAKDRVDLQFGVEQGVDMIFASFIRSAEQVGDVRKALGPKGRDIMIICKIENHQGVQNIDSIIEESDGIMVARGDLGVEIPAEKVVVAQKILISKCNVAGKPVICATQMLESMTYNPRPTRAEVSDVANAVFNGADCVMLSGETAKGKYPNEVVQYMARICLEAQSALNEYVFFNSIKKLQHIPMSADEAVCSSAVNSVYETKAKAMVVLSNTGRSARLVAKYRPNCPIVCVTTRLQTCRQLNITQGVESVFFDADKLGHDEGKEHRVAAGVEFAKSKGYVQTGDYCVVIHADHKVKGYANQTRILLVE
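qHTS format; LmPK 0.1 nM; substrates PEP 0.5 mM and ADP 0.1 mM. One-hour room-temperature incubation, then coupled luciferase luminescence; 0.5 nM enzyme wells mark activation.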
FBPA Giardia inh = qHTS Assay for Inhibitors of Fructose-1,6-bisphosphate Aldolase from Giardia Lamblia; A8B2U2; Potency, µM (series often up to 59.6 µM), without a hit: at the highest dose activity, negative = inhibition, usual class: inhibitors; purified Giardia FBPA; 0.71% of 290,000 active; further: potency means the concentration at half of the fitted maximal effect; on the % scale 0 is the no-effect control and ±100 the full control effect; nearly all actives have a fitted effect of over 55% in size
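Giardia FBPA (40 nM reagent) was preincubated 10 min at RT with compound (up to 57.5 uM final), then substrate plus GAPDH/TPI/NAD/arsenate coupling system with diaphorase/resazurin was added; resorufin fluorescence (525/598 nm) was read after 20 min.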
CHX counter = Cycloheximide Counterscreen for Small Molecule Inhibitors of Shiga Toxin | cell reporter, cycloheximide protein synthesis inhibition counterscreen | 12% of 300,000 active | max response, %; in the data active means max response mostly above about 13%, no sharp cut-off; inactive means mostly below about 14%; further: read at 38.3 µM for the half of the compounds with a filed dose; 0% is about no effect
Sm TGR block = qHTS Assay for the Inhibitors of Schistosoma Mansoni Peroxiredoxins; purified TGR, DTNB reduction, TNB absorbance 405 nm; 3% of 360,000 active; Schistosoma mansoni thioredoxin glutathione reductase (TGR), Q962Y6; Potency, µM (highest dose often 114 µM), for the others: at the top dose activity change, negative = inhibition, actives largely listed as inhibitors; further: potency means the concentration at half of the fitted maximal effect; on the % scale 0 is the no-effect control and ±100 the full control effect; nearly all actives have a fitted effect of over 60% in size
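First, TGR (20 nM dispensed) and NADPH were mixed with compound. Second, a 15 min room-temperature incubation followed. Third, further NADPH and then DTNB were added to start the reaction. Finally, TNB absorbance was monitored kinetically.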
Shiga inhibitor = A qHTS for Small Molecule Inhibitors of Shiga Toxin; Vero cells, Shiga toxin protein synthesis inhibition reporter; inhibition, % at 38.7 µM; 9.2% of 290,000 active; AID 2315, 2010; in the data active means inhibition mostly above about 28%, no sharp cut-off; inactive means mostly below about 43%; further: 0% is about no effect
* = called active by the depositor; ? = inconclusive; / = no result shown; ! = not active in a repeat; [ ] = remark or other dose. Unless noted, the call rests on the fitted dose curve; in most records, active means well fitted curve in the direction sought with a large enough effect; inconclusive means small, poorly fitted or top-dose-only effect, or another doubt; inactive means no such curve, though single readings can be large; an effect the other way counts as inactive or inconclusive.

SMILES	TbPYK inhibitor	LmPK inh	FBPA Giardia inh	CHX counter	Sm TGR block	Shiga inhibitor
Cc1csc2nc(CN3CCN(CC(=O)N(C)C)CC3)cc(=O)n12	-1.0%	2.0%	-11.9%	-0.9	-19.6%	-8.5
CCc1nnc2n1N=C(c1ccc(Cl)cc1)CS2	-5.0%	-2.4%	7.7%	-3.7	0.8%	-2.5
COc1ccc2[nH]c3c(=O)n(CCCCC(=O)N4CCC(C(N)=O)CC4)c(=S)[nH]c3c2c1	6.31µM*	3.98µM*	-4.7%	-2.1	-9.3%	32.0
Cc1ccc(NC(=O)C(Nc2cccc(C)c2)c2ccccc2)cc1 (configuration not stated)	2.0%	-3.4%	-15.0%	22.5*	-7.6%	-82.7
CCN1CCN(c2ccc(NC(=O)c3ccc(F)cc3)cc2Cl)CC1	2.6%	6.4%	-7.9%	30.1*	5.6%	43.4*
Clc1ccc(SCCCCN2CCOCC2)cc1	-18.0%	3.3%	-24.9%	10.9	-16.4%	35.3
CCc1ccc(NC(=O)C(=O)N/N=C(\C)CC(=O)Nc2ccccn2)cc1	-10.5%	4.7%	-1.2%	35.5*	0.1%	47.8*
COc1ccc(Cn2nnnc2C(CC(C)C)N2CCC(C(N)=O)CC2)cc1 (configuration not stated)	-16.4%	1.4%	1.8%	43.8*	77.6%	77.1*
Cc1cccc(C)c1NC(=O)CSc1nnc(-c2cnccn2)n1C	1.2%	3.7%	/	-2.4	-10.5%	-3.7
COC(=O)C(CCSC)Nc1ncnc2onc(-c3ccc(F)cc3)c12 (configuration not stated)	-8.6%	/	/	/	3.3%	/
NCc1oc(-c2ccccc2)cc1C(=O)O	6.7%	4.0%	2.1%	-3.1	44.7µM*	-18.3
CCC1CN(C(=O)Nc2cc(C)ccc2OC)c2cc(Cl)ccc2O1 (configuration not stated)	1.9%	/	/	/	3.8%	/
COc1ccc(/C=N/Nc2cc(C)nc(N3CCOCC3)n2)c(OC)c1	2.0%	-2.8%	-4.6%	-2.0	10.4%	12.5
C/C(=N\N=C\c1ccccc1)c1nnn(-c2nonc2N)c1C	-0.4%	5.3%	4.2%	18.6*	-6.7%	40.7
CS(=O)(=O)N1CCC(Oc2ccccc2C(=O)NC2CCCCCC2)CC1	3.0%	3.2%	-1.1%	16.9*	-5.7%	12.8
CCOC(=O)c1c(NC(=O)c2ccc(S(=O)(=O)N3CCC(C)CC3)cc2)sc2c1CCN(CC)C2	1.4%	/	/	/	2.8%	/
O=S(=O)(CCc1ccncc1)Cc1ccc2c3c(cccc13)CC2	-0.7%	3.1%	-0.7%	-0.2	39.8µM*	-23.9
CC(=O)Oc1ccc(C)cc1	0.0%	/	/	/	/	/
O=C(/C=C/c1cccc(Cl)c1)N1CCC(Cc2ccccc2)CC1	-1.2%	3.2%	0.4%	12.0*	-7.6%	53.6*
Cn1c(N)c(C(=O)COC(=O)c2cccnc2Cl)c(=O)n(C)c1=O	8.6%	6.3%	-2.5%	1.0	1.5%	-12.5
Cc1ccc(-c2ocnc2C(=O)Nc2nc(C)cs2)cc1	-4.8%	5.7%	-17.9%	72.3*	-3.5%	/
O=C(NC(=S)Nc1ccc(NC(=O)c2cccs2)cc1)c1ccco1	-21.6%	2.9%	-9.4%	7.8	-19.4%	11.5
Cc1ccc2oc(-c3ccc(NC(=O)c4cccnc4)cc3)nc2c1	-0.7%	5.3%	3.1%	70.0*	4.4%	62.0*
COc1ccc(C2CC(c3ccccc3)Oc3cc4c(cc32)OCO4)cc1 (configuration not stated)	/	/	15.8µM*!	23.0	/	21.5
Cc1ccc(-n2c(C)cc(C(=O)CSc3n[nH]c(N)n3)c2C)cc1	-5.8%	-0.7%	3.2%	10.0*	-26.9%	54.3
SMILES	TbPYK inhibitor	LmPK inh	FBPA Giardia inh	CHX counter	Sm TGR block	Shiga inhibitor
CCOc1ccc(C(=O)c2nc3c(n2O)CCCCC3)cc1	5.4%	3.0%	-15.0%	13.9	-3.1%	20.9
COc1ccc(C(=O)NCC(c2cccs2)S(=O)(=O)c2cccs2)cc1 (configuration not stated)	-6.1%	/	/	/	-26.9%	/
COc1ccc(N2C(=O)C3C4C=CC(c5ccccc5)(C3C2=O)C2C(=O)N(c3ccc(OC)cc3)C(=O)C42)cc1 (configuration not stated)	1.4%	0.3%	0.8%	-4.1	/	-11.8
O=[N+]([O-])c1ccc(N2CCCCC2)cc1	-11.5%	-3.8%	0.5%	26.8*	4.5%	45.1
COc1ccccc1-n1cnc2cc(NCc3ccccc3O)ccc21	-6.5%	-6.8%	-10.1%	21.7*	2.2%	69.8*
CCc1nc(N2CCN(C(=S)NCCCOC)CC2)c2c3c(sc2n1)CCCC3	-1.6%	-5.1%	4.9%	0.5	10.7%	-8.6
CC1=NOC(=O)/C1=C\c1ccc(-c2ccc(Br)cc2)o1	5.0%	-2.5%	-12.1%	7.7	?	4.2
CCOC(=O)N1CCC(=NNC(N)=O)C1	2.7%	/	/	/	/	/
Cc1ccc(OCC(=O)Nc2cc(NC(=O)COc3ccc(C)c(C)c3)cc(C(=O)O)c2)cc1C	-1.3%	0.7%	6.7%	1.0	-0.3%	8.9
O=C(CCc1nc2cccnc2n1Cc1cccs1)Nc1cccc(C(F)(F)F)c1	0.7%	/	/	/	1.2%	/
CC1CCN(Cc2c(C(=O)N/N=C/c3ccc(OC(C)C)cc3)nnn2-c2nonc2N)CC1	-0.1%	3.6%	1.7%	5.1	-1.1%	5.7
CC1=Nc2cc(C(=O)NCc3ccccc3Cl)ccc2Sc2c(C)ccc(C)c21	-4.5%	/	/	/	-4.3%	/
O=C(CCCCl)NC(=S)Nc1ccc(CN2CCOCC2)cc1	-10.7%	-0.1%	-5.8%	12.7*	1.5%	48.1
CC(C)CC(=O)Nc1nc2ccc(S(C)(=O)=O)cc2s1	-14.0%	-1.2%	3.6%	17.4*	-10.1%[57.1 µM]	66.8*
O=[N+]([O-])c1ccc(/C=N\N2CCN(c3ccc(Cl)cc3)CC2)cc1	-3.3%	-3.0%	0.9%	-1.4	-25.0%	12.3
COc1ccc2c(c1OC)C(=O)N(c1ccc(C)cc1)C2	1.9%	-7.6%	2.2%	54.1*	6.7%	86.5*
O=C(CCC1CCCN(C(=O)c2ccc3cc[nH]c3c2)C1)NCc1ccc(F)c(F)c1 (configuration not stated)	1.2%	-3.5%	2.8%	29.4*	13.7%	29.6*
Cc1csc(NC(=O)c2nc3nc(C)cc(C)n3n2)n1	-5.4%	-1.6%	-27.6%	48.4*	-8.2%	48.9
O=C(c1cc(COc2c(F)cccc2F)on1)N1CCCCCC1	-2.7%	-4.0%	/	61.2*	-31.9%	81.1*
Oc1c(C(c2ccccc2Cl)N2CCCC2)ccc2cccnc12 (configuration not stated)	41.7%	0.2%	-8.3%	-4.8	?	17.4
COc1ccc(/C=C/C(=O)Nc2cccc(C(C)=O)c2)cc1	0.8%	0.0%	-19.4%	60.1*	-2.7%	67.8*
